High-throughput results as filed in PubChem BioAssay.
Rows were chosen to be rich in hits. Some 7% of all compounds tested hit in one or more screens of this group.
JMJD2A Tudor: inhibitors of human JMJD2A Tudor domain | AlphaScreen JMJD2A-Tudor / H3K4me3 peptide binding | O75164 | 390,000 compounds, 4.4% hits | Potency, µM (doses to about 114 µM), for the others: top-dose activity change, negative = inhibition, actives largely listed as inhibitors; further: potency means the concentration at half of the fitted maximal effect; on the % scale 0 is the no-effect control and ±100 the full control effect; nearly all actives have a fitted effect of over 50% in size
HP1b binding inh: blocks HP1-beta chromodomain binding to methylated histone tails. 390,000 compounds, 0.56% hits. AlphaScreen HP1-beta / biotin-H3K9me3 peptide binding. Potency, µM (doses to about 114 µM), inactives show top-dose activity change, negative = inhibition, most hits filed as inhibitors. P83916; further: potency means the concentration at half of the fitted maximal effect; nearly all actives have a fitted effect of over 70% in size
Target sequence (P83916 whole entry, looked up): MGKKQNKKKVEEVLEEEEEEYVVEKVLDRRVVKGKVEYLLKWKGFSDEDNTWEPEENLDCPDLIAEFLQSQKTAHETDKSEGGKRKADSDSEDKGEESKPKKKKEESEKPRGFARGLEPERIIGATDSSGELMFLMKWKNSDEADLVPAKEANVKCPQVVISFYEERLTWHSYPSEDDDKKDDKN
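Compound inhibition of the preformed complex between 50 nM HP1-beta and 50 nM biotinylated H3K9me3 peptide was read by AlphaScreen. Buffer was PBS pH 7.4 with 0.01% Tween-20. Incubations ran 30 min at room temperature, with 10 ug/mL donor/acceptor beads.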
GCN5L2 inh: blocks human GCN5L2 histone acetyltransferase; GCN5L2 HAT assay, ThioGlo1 CoA-SH fluorescence; 390,000 compounds, 0.21% hits; Potency, µM (series often up to 58.9 µM), inactives show at the highest dose activity change, negative = inhibition, hits mostly inhibitors; further: potency means the concentration at half of the fitted maximal effect; on the % scale 0 is the no-effect control and ±100 the full control effect
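GCN5L2 (20nM final) in 50mM HEPES, 0.1mM EDTA pH 7.5, 0.01% Tween-20 was preincubated 15 min at room temperature with compound, then given ThioGlo1 (50uM), H3(1-25) peptide (75uM) and acetyl-CoA (70uM); CoA-thiol fluorescence (Ex340/Em540) was read at 0 and 20 min.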
BAZ2B block: inhibitors of human BAZ2B bromodomain. Q9UIF8. AlphaScreen BAZ2B-H3K14Ac peptide displacement. Potency, µM (top dose mostly 114 µM), without a hit: at the highest dose activity change, negative = inhibition, usual class: inhibitors. 360,000 compounds, 4.4% hits. AID 504333; further: potency means the concentration at half of the fitted maximal effect; on the % scale 0 is the no-effect control and ±100 the full control effect; nearly all actives have a fitted effect of over 60% in size
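AlphaScreen displacement of biotin-H3(5-23)K14Ac peptide (50 nM final) from BAZ2B (50 nM final) in PBS pH 7.4, 0.01% Tween-20; complex preformed 30 min RT, then compounds (top 110 uM) 30 min RT, beads 20 min dark.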
PLK1 PBD block: PLK1 (human) polo-box domain binding inhibition | Plk1 PBD binding of FITC phosphopeptide, fluorescence polarization | Potency, µM, without a hit: max response, negative = inhibition, actives largely listed as inhibitors | 360,000 compounds, 2.8% hits | AID 720504; further: potency means the concentration at half of the fitted maximal effect; series mostly up to about 57 µM; on the % scale 0 is the no-effect control and ±100 the full control effect; nearly all actives have a fitted effect of over 65% in size
PI5P4K alpha inh: PI5P4K alpha (human) kinase inhibition; PI5P4Kalpha enzyme, ADP-Glo luminescence, 60 min; hits give low values; max response, %; 330,000 compounds, 1.2% hits; AID 652105; active means max response of -50% or lower; inconclusive means between -30% and -50%; inactive means -30% or higher; further: value at the top dose of about 77 µM; on the % scale 0 is the no-effect control and ±100 the full control effect
Target sequence (P48426 whole entry, looked up): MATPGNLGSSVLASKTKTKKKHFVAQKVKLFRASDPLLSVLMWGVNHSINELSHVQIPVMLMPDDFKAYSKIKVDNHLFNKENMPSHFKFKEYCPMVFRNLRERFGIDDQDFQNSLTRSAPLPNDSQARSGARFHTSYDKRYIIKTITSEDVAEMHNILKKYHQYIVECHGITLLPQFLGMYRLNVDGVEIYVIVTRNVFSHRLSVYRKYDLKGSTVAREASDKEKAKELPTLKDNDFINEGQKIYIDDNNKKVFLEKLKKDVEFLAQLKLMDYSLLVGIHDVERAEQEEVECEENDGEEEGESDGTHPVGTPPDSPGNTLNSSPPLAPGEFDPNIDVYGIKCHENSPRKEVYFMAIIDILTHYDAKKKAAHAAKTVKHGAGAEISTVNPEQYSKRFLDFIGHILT
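Single end-point luminescence (ADP-Glo) quantified ADP from PI5P4Kalpha turnover; ATP 5 microM final, 1 h at RT, 0.1% CHAPS and 0.28 mM EGTA in HEPES pH 7.4.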
* hit, by the source's call; ? = inconclusive; nt = no result given; [ ] = remark or other dose. Unless noted, the call rests on the fitted dose curve; in most records, active means well fitted curve in the direction sought with a large enough effect; inconclusive means small, poorly fitted or top-dose-only effect, or another doubt; inactive means no such curve, though single readings can be large; an effect the other way counts as inactive or inconclusive.

SMILES	JMJD2A Tudor	HP1b binding inh	GCN5L2 inh	BAZ2B block	PLK1 PBD block	PI5P4K alpha inh
CCOC(=O)N(C)c1c(CC)nc2c(OCc3ccccc3C)cccn12	nt	nt	nt	nt	-14%	-4
COc1ccc(C2=Nn3c(nnc3-c3ccccn3)SC2)cc1	40µM*	25%	-4%	25µM*	-7%	12
COc1ccc(-c2cc(C)no2)cc1S(=O)(=O)Nc1c(C)cc(C)cc1C	-20%	22%	-20%	-7%	nt	nt
Cc1nnc(NC(=O)C2CCN(S(=O)(=O)c3cc([N+](=O)[O-])ccc3Cl)CC2)o1	10µM*	27%	?	16µM*	-3%	-20
Cc1c(Cl)cccc1NC(=O)c1ncn[nH]1	25µM*	28%	-6%	20µM*	-4%	5
COc1ccc(Nc2oc(COc3ccc(C)cc3)nc2C#N)cc1	89µM*	-35%	-14%	?	-1%	4
CN(C)CCCOc1cccc(Cl)c1	18µM*	?	-3%	79µM*	-11%	7
Cc1sc(-n2c(C)ccc2C)c(C#N)c1C	-36%	-33%	2%	-6%	19µM*	nt
Cc1ccc(Cn2ccc(NC(=O)c3cc(C4CC4)on3)n2)cc1	-6%	69%	3%	-8%	-5%	-2
CCCn1nnnc1NCc1c(F)cccc1Cl	?	-2%	-3%	-2%	8.4µM*	-15
O=C(O)C(C(=O)/C=C/c1ccco1)=C1SCCS1	56µM*	71µM*	-11%	50µM*	?	-62*
Cc1cc(NC(=O)c2cnc3c(-c4ccccc4)c(C)nn3c2C)ccc1Br	-4%	36%	7%	-3%	nt	nt
O=C(CSc1nc2ccccc2s1)N1N=C(c2cccs2)CC1c1ccc(F)cc1 (centres undefined)	-10%	28%	-11%	-10%	-1%	17
O=C(OC1CCCCC1)c1ccc2c(c1)C1C=CCC1C(C(=O)O)N2 (centres undefined)	nt	nt	20µM*	7.1µM*	nt	nt
CCOC(=O)C1CCCN(S(=O)(=O)NC[C@H]2O[C@@H](n3cnc4c(N)ncnc43)[C@H](O)[C@@H]2O)C1 (some centres undefined)	6%	93%	1%	nt	-9%	5
Cc1c(C(=O)Nc2nonc2-c2ccc(F)cc2)oc2ccc(F)cc12	?	-3%[57 µM]	-9%	14%	30µM*	-2
O=C(COC(=O)C1=COCCO1)Nc1ccc([N+](=O)[O-])cc1C(F)(F)F	-6%	24%	-2%	5%	-3%	1
O=S(=O)(CCNCCc1ccccc1)NC1CCCCC1	-18%	3%	nt	nt	0%	1
COc1ccccc1NC(=O)Cn1ccn(-c2cccc3ccccc23)c(=O)c1=O	-13%	19%	-9%	-4%	1%	-20
C[N+](C)(C)CC[N+]1(C)Cc2c(Cl)c(Cl)c(Cl)c(Cl)c2C1	nt	nt	20µM*	nt	nt	nt
CCOC(=O)c1cccc(NC(=O)CN2CCN(c3ccc(OC)cc3)CC2)c1	?	-24%	-2%	?	4%	-2
O=C(Nc1cccc(Cl)c1)c1ccc2nc(Cc3ccccc3)oc2c1	-7%	37%[57 µM]	-3%	5%	nt	nt
Cc1ccc(S(=O)(=O)N2CCN(c3nc(-c4cccs4)nc4ncccc34)CC2)cc1	-18%	33%	nt	nt	nt	nt
c1ccc(NCCc2ccccn2)cc1	-17%	5%[57 µM]	nt	nt	2%	-2
CC(/C=C/C=C(\C)C(=O)O[C@@H]1O[C@H](CO[C@@H]2O[C@H](CO)[C@@H](O)[C@H](O)[C@H]2O)[C@@H](O)[C@H](O)[C@H]1O)=C\C=C\C=C(C)\C=C\C=C(/C)C(=O)O[C@@H]1O[C@H](CO[C@@H]2O[C@H](CO)[C@@H](O)[C@H](O)[C@H]2O)[C@@H](O)[C@H](O)[C@H]1O	nt	nt	8%	nt	nt	nt
SMILES	JMJD2A Tudor	HP1b binding inh	GCN5L2 inh	BAZ2B block	PLK1 PBD block	PI5P4K alpha inh
Cc1cc(F)ccc1S(=O)(=O)Nc1cc2c(C(=O)O)c(C)oc2c2ccccc12	?	-11%	0%	-18%	nt	nt
CCN1CCN(C(=S)NCC2CCCO2)CC1 (centres undefined)	7.9µM*	?	-16%	50µM*	-6%	-1
Cc1nc(CN2CCCCC2)c(O)c(=O)[nH]1	25µM*	-16%	nt	nt	-7%	-25
COc1cccc(N2C(=O)C(CC(=O)Nc3ccccc3)N(CCc3sccc3C)C2=O)c1 (centres undefined)	-17%	35%	-6%	-14%	nt	nt
CCOc1ccccc1OCCCNCc1ccco1	28µM*	?	-1%	-11%	-10%	-1
CC(C)CC(=O)N1CCN(Cc2ccc(Cl)cc2)CC1	10µM*	?	-2%	?	13%	-4
Cc1csc(N/N=C/c2ccc(O)c([N+](=O)[O-])c2)n1	45µM*	?	-10%[0.501 µM]	4.5µM*	?	-75*
C=CCNC(=O)C(=O)NCC(c1ccc2c(c1)OCO2)N1CCN(c2ccc(F)cc2)CC1 (centres undefined)	?	-16%	-9%	-39%	24µM*	-12
Cc1nn(-c2ccccc2)c(C)c1NC(=O)COC(=O)Cc1cccc(C(F)(F)F)c1	-12%	32%	-4%	-3%	-2%	6
C/C(CC1(O)/C(=N/O)CCc2nonc21)=N\O (centres undefined)	16µM*	15%	-5%	4%	1%	1
COc1cc(C2CC(=O)Oc3c2c(=O)n(C)c2ccccc32)ccc1O (centres undefined)	-15%	19%	?	-25%	?	?
O=[N+]([O-])c1cc(CN2CCN(c3ccccc3)CC2)c(O)c2ncccc12	10µM*	18%	-3%	3.2µM*	-3%	-1
O=C(c1cccnc1)N1CCN(CCCc2ccccc2)CC1	5µM*	56µM*	-6%	nt	3%	nt
COc1ccc(NC2(c3ccc(Cl)cc3)C(=O)c3ccccc3C2=O)cc1	56µM*	14µM*	-7%	14µM*	-9%	17
O=C(CSc1nnc(C2CC2)n1Cc1ccccc1)c1cc2ccccc2o1	56µM*	14%	-5%	-35%	?	?
Cc1ccc(N2C(=O)CC(SCC(=O)Nc3ccc(S(N)(=O)=O)cc3)C2=O)cc1 (centres undefined)	6%[57.1 µM]	46%	-5%	5%	-12%	2
CCCCOCCCNC(=O)C[C@@H]1C[C@@]2(C(=O)OCC)CCCC=C2N(Cc2ccc(Cl)cc2Cl)C1=O	nt	nt	nt	nt	-14%	24
